Records with an inconclusive call do not appear. Calls of active or inactive are those of the source. Rule for the calls, unless noted: active = hit-call score of the fitted dose curve at least 0.9, where 1 is the maximum; inconclusive = response in the unintended direction; inactive = score below 0.9.
Key:
[1] = ATG_TCF_b_cat_CIS: Attagene CIS-FACTORIAL HepG2 Assay for human T-Cell-Factor with beta-catenin (TCF/b-cat) (AID 2282965; active = hit-call score of the fitted dose curve at least 0.9, where 1 is the maximum; inactive = score below 0.9); conditions: HepG2 TCF/beta-catenin cis-reporter transcription, actives raise or lower the signal
Procedure, shortened: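 Endogenous TCF/LEF activity read as reporter transcript level via RT-PCR and capillary electrophoresis fluorescence in transfected HepG2, 24 h exposure; gain or loss of signal fitted against DMSO controls.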

[2] = ATG_TAL_CIS: Attagene CIS-FACTORIAL HepG2 Assay for human TAL Basal Promoter (AID 2282966; active = hit-call score of the fitted dose curve at least 0.9, where 1 is the maximum; inactive = score below 0.9;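 note: background control endpoint measuring basal TAL promoter reporter mRNA not a specific factor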); conditions: HepG2 Attagene cis-factorial TAL promoter reporter; actives raise or lower the signal
Procedure, shortened: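 After 24 hours of chemical exposure, transfected HepG2 cells yielded RNA that was converted to 6-FAM-labelled, HpaI-digested reporter fragments for capillary electrophoresis. Values derive from bidirectional fitting against DMSO controls.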

[3] = ATG_TGFb_CIS: Attagene CIS-FACTORIAL HepG2 Assay for human Transforming Growth Factor (TGF) (AID 2282967; active = hit-call score of the fitted dose curve at least 0.9, where 1 is the maximum; inactive = score below 0.9); conditions: HepG2 Attagene CIS TGFb reporter, mRNA transcription; actives raise or lower the signal
Procedure, shortened: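 HepG2 cells transiently transfected with cis-promoter-driven multiplexed reporter units; 24 h compound exposure. Reporter mRNA measured by RT-PCR, 6-FAM labeling, HpaI digestion and capillary electrophoresis; bidirectional fit versus DMSO baseline.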

[4] = ATG_VDRE_CIS: Attagene CIS-FACTORIAL HepG2 Assay for human Vitamin D Receptor Element (VDRE) (AID 2282968; active = hit-call score of the fitted dose curve at least 0.9, where 1 is the maximum; inactive = score below 0.9); conditions: HepG2 VDRE cis-reporter transcription, actives raise or lower the signal
Procedure, shortened: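 Measures endogenous factor activity through cis-element-driven reporter transcripts in transiently transfected HepG2. Cells are treated 24 h; reporter mRNA is quantified by RT-PCR and capillary electrophoresis; fitting is bidirectional.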

[5] = target: Nuclear receptor subfamily 1 group I member 3 (Homo sapiens) (UniProt Q14994); experiment: ATG_CAR_TRANS: Attagene TRANS-FACTORIAL HepG2 Assay for human Constitutive Androstane Receptor (CAR) (AID 2282969); conditions: HepG2 Attagene TRANS-FACTORIAL CAR reporter;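 note: activators raise reporter mRNA above DMSO so AC50 marks induction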
Procedure, shortened: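 Signal is reporter mRNA induction relative to DMSO, measured 24 h after dosing by RT-PCR with fluorescent primer extension and capillary electrophoresis. Human HepG2 liver cells carried transiently transfected chimeric NR-Gal4/GAL4-UAS reporter constructs.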

[6] = target: Estrogen receptor (Homo sapiens) (UniProt P03372); experiment: ATG_ERa_TRANS: Attagene TRANS-FACTORIAL HepG2 Assay for human Estrogen Receptor alpha (ERa) (AID 2282970); conditions: HepG2 Attagene TRANS ERa GAL4 reporter, mRNA
Procedure, shortened: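 Liver-derived HepG2 cells expressing chimeric nuclear receptor-Gal4 proteins from transient transfection were exposed for 24 hours. Gain of reporter mRNA signal versus DMSO, read by capillary electrophoresis of FAM-labelled PCR products, was recorded.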

[7] = target: Steroid hormone receptor ERR1 (Homo sapiens) (UniProt P11474); experiment: ATG_ERRa_TRANS: Attagene TRANS-FACTORIAL HepG2 Assay for human Estrogen-Related Receptor alpha (ERRa) (AID 2282971); conditions: HepG2 Attagene TRANS reporter, ERRa transactivation
Procedure, shortened: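 Reporter transcript induction was quantified by RT-PCR and capillary electrophoresis of FAM-labelled, HpaI-cut products after 24 h treatment of HepG2 cells carrying transiently transfected GAL4-UAS reporter units and an exogenous ERRa-Gal4 fusion; activity scored as increase over DMSO.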

[8] = ATG_M_19_TRANS: Attagene TRANS-FACTORIAL HepG2 Assay for M19 Transcription Factor (Internal Marker) (AID 2282974); conditions: HepG2 Attagene TRANS-FACTORIAL M19 internal marker reporter
Procedure, shortened: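 HepG2 cells transiently transfected with multiple GAL4-UAS reporter transcription units were exposed to chemicals for 24 h. Reporter mRNA was read by RT-PCR, 6-FAM primer extension, HpaI digestion and capillary electrophoresis; gain of signal fitted relative to DMSO.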

[9] = target: Estrogen-related receptor gamma (Homo sapiens) (UniProt P62508); experiment: ATG_ERRg_TRANS: Attagene TRANS-FACTORIAL HepG2 Assay for human Estrogen-Related Receptor gamma (ERRg) (AID 2282977); conditions: HepG2 Attagene TRANS reporter, ERRg transactivation;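 note: hits increase reporter signal over DMSO so potencies reflect activators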
Procedure, shortened: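 Readout: fluorescent reporter-mRNA fragments resolved by capillary electrophoresis after RT-PCR and HpaI cut. Cells: transiently transfected HepG2 carrying GAL4-UAS reporters driven by exogenous NR-Gal4 chimeras, dosed 24 h. Activity fitted upward relative to DMSO baseline.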

[10] = target: Glucocorticoid receptor (Homo sapiens) (UniProt P04150); experiment: ATG_GR_TRANS: Attagene TRANS-FACTORIAL HepG2 Assay for human Glucocorticoid Receptor (GR) (AID 2282978); conditions: HepG2 Attagene TRANS GR reporter, mRNA transcription;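 note: activators score as hits since higher reporter transcript over DMSO is fitted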
Procedure, shortened: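 HepG2 cells transiently transfected with multiplexed reporter units in which chimeric NR-GAL4 proteins drive GAL4-UAS reporters; 24 h compound exposure. Reporter mRNA measured by RT-PCR, 6-FAM labelling, HpaI digestion and capillary electrophoresis; gain-of-signal fitted versus DMSO.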

[11] = target: Oxysterols receptor LXR-alpha (Homo sapiens) (UniProt Q13133); experiment: ATG_LXRa_TRANS: Attagene TRANS-FACTORIAL HepG2 Assay for human Liver X Receptor alpha (LXRa) (AID 2282980); conditions: HepG2 Attagene TRANS reporter, LXRa transactivation
Procedure, shortened: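 Transfect HepG2 with GAL4-UAS multiplex reporter constructs (TRANS format, chimeric receptor-GAL4); treat 24 h; extract RNA, reverse-transcribe, PCR-amplify, FAM-label, HpaI-digest; resolve fragments by capillary electrophoresis. Upward response vs DMSO.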

[12] = target: Nuclear receptor subfamily 4 group A member 2 (Homo sapiens) (UniProt P43354); experiment: ATG_NURR1_TRANS: Attagene TRANS-FACTORIAL HepG2 Assay for human Nuclear Receptor Related Protein 1 (NURR1) (AID 2282985); conditions: HepG2 Attagene TRANS reporter, mRNA readout
Procedure, shortened: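 Measures transcriptional activation by an exogenous NR-Gal4 chimera in transfected HepG2 liver cells. After 24 h, reporter RNA is reverse-transcribed, amplified and resolved by capillary electrophoresis; DMSO defines baseline.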

[13] = target: Transcriptional activator Myb (Homo sapiens) (UniProt P10242); experiment: ATG_Myb_CIS: Attagene CIS-FACTORIAL HepG2 Assay for human Myeloblastosis (Myb) Proto-Oncogene Transcription Factor (AID 2282986; active = hit-call score of the fitted dose curve at least 0.9, where 1 is the maximum; inactive = score below 0.9); conditions: HepG2 Attagene CIS-FACTORIAL Myb reporter transcription; actives raise or lower the signal
Procedure, shortened: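 HepG2 cells were transiently transfected with cis-regulated multiple reporter transcription units reflecting endogenous Myb activity, then exposed to compound for 24 hours. Reporter mRNA was measured by RT-PCR with capillary electrophoresis; bidirectional fitting versus DMSO baseline.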

[14] = target: X-box-binding protein 1 (Homo sapiens) (UniProt P17861); experiment: ATG_Xbp1_CIS: Attagene CIS-FACTORIAL HepG2 Assay for human X-box Binding Protein 1 (XBP1) (AID 2282972; active = hit-call score of the fitted dose curve at least 0.9, where 1 is the maximum; inactive = score below 0.9); conditions: HepG2 XBP1 cis-element reporter, Attagene multiplex; actives raise or lower the signal
Procedure, shortened: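 Human hepatoma HepG2, cis-element reporter system, 24 h treatment; mRNA quantified by RT-PCR/CE fluorescence; fit relative to DMSO.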

[15] = target: Hepatocyte nuclear factor 4-alpha (Homo sapiens) (UniProt P41235); experiment: ATG_HNF4a_TRANS: Attagene TRANS-FACTORIAL HepG2 Assay for human Hepatocyte Nuclear Factor 4 alpha (HNF4a) (AID 2282982); conditions: HepG2 HNF4a transactivation reporter, mRNA readout
Procedure, shortened: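 Multiplexed reporter assay: transfected HepG2, 24 h exposure, total RNA → oligo(dT) RT → PCR → 6-FAM extension → HpaI digest → CE fluorescence. DMSO = negative control.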

[16] = ATG_M_06_TRANS: Attagene TRANS-FACTORIAL HepG2 Assay for M06 Transcription Factor (Internal Marker) (AID 2282983); conditions: HepG2 Attagene TRANS M06 internal marker reporter
Procedure, shortened: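 Background control endpoint: reporter mRNA from transiently transfected HepG2 after 24 h dosing, detected by RT-PCR with capillary electrophoresis fluorescence. Analysed for gain versus DMSO.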

[17] = ATG_M_32_TRANS: Attagene TRANS-FACTORIAL HepG2 Assay for M32 Transcription Factor (Internal Marker) (AID 2282984); conditions: HepG2 Attagene TRANS M32 internal marker reporter;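 note: transcript level of a background control reporter unit measured by RT-PCR and capillary electrophoresis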
Procedure, shortened: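 Cell-based TRANS-format assay in HepG2: exogenous chimeric GAL4 reporter units transiently expressed, compounds applied 24 h. Reporter mRNA detected by RT-PCR plus capillary electrophoresis; this readout is an internal background marker.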

[18] = ATG_GAL4_TRANS: Attagene TRANS-FACTORIAL HepG2 Assay for GAL4 (Internal Marker) (AID 2282976); conditions: HepG2 Attagene TRANS GAL4 internal marker reporter
Procedure, shortened: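 First, HepG2 cells were transfected with reporter units under GAL4-UAS control. Next, they were treated with chemical for 24 h. Finally, RNA was reverse-transcribed, PCR-amplified, FAM-labelled and resolved by capillary electrophoresis, with induction scored against DMSO.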

[19] = target: Oxysterols receptor LXR-beta (Homo sapiens) (UniProt P55055); experiment: ATG_LXRb_TRANS: Attagene TRANS-FACTORIAL HepG2 Assay for human Liver X Receptor beta (LXRb) (AID 2282981); conditions: HepG2 Attagene TRANS GAL4-LXRb reporter, mRNA
Procedure, shortened: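 After 24 h of chemical treatment, transfected HepG2 cells yield total RNA; reporter cDNA is PCR-amplified, FAM-labelled, HpaI-cut and run on capillary electrophoresis. Signal reflects chimeric LXRb-Gal4 activity on GAL4-UAS reporters.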

Measured: AC50

Chain of Estrogen receptor (Homo sapiens) (P03372 whole entry, looked up, the tested form may be a part): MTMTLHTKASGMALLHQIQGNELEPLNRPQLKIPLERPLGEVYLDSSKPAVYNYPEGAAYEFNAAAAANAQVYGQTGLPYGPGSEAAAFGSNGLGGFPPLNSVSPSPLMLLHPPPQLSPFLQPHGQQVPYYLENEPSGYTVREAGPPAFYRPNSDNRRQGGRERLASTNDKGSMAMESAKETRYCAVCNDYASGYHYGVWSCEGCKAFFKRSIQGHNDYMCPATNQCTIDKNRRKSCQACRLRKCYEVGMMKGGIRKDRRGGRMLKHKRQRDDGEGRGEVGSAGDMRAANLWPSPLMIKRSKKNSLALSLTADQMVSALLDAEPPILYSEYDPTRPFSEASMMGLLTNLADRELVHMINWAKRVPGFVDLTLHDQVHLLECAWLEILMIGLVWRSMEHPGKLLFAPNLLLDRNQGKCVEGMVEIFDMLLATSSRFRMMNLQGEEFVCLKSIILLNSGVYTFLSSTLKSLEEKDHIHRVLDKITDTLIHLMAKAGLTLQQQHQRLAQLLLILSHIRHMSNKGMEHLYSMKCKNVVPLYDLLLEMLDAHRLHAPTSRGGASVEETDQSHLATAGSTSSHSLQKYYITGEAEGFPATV
Chain of Steroid hormone receptor ERR1 (Homo sapiens) (P11474 whole entry, looked up, the tested form may be a part): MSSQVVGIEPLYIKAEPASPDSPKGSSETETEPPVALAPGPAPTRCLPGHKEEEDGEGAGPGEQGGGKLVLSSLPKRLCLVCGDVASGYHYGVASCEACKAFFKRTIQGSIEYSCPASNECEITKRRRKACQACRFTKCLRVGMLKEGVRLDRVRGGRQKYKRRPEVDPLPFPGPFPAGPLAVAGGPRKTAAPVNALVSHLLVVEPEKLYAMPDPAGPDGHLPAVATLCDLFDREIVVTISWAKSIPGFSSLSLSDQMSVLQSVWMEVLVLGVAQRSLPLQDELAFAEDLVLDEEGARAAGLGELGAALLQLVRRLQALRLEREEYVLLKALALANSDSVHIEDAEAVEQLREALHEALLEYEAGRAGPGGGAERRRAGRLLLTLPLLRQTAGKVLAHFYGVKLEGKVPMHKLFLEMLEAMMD
Chain of Nuclear receptor subfamily 4 group A member 2 (Homo sapiens) (P43354 whole entry, looked up, the tested form may be a part): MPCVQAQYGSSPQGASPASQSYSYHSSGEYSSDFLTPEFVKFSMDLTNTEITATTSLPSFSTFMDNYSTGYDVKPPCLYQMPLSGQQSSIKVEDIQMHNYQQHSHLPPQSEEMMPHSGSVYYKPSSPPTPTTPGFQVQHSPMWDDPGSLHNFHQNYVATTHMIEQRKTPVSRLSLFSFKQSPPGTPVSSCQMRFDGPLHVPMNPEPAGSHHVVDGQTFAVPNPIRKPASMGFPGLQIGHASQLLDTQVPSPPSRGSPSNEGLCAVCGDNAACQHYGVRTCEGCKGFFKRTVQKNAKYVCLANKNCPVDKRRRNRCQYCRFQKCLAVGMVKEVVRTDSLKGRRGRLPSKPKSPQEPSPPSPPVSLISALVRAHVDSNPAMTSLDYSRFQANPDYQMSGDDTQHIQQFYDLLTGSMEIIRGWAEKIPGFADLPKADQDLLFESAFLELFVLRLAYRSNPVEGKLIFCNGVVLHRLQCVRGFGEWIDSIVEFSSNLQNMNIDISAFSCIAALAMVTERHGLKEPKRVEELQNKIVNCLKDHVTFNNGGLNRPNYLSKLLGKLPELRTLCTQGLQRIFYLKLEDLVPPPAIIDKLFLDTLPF
Chain of Nuclear receptor subfamily 1 group I member 3 (Homo sapiens) (Q14994 whole entry, looked up, the tested form may be a part): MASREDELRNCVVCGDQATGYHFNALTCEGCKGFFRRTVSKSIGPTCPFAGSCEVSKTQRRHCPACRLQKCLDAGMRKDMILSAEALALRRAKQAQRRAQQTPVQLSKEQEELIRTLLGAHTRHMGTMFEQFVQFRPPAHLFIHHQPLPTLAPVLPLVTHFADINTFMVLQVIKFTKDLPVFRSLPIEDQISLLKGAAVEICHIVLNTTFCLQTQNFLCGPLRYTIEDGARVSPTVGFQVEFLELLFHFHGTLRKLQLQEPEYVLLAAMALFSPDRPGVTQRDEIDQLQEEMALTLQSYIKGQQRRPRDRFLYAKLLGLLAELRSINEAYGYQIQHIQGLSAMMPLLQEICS
Chain of Estrogen-related receptor gamma (Homo sapiens) (P62508 whole entry, looked up, the tested form may be a part): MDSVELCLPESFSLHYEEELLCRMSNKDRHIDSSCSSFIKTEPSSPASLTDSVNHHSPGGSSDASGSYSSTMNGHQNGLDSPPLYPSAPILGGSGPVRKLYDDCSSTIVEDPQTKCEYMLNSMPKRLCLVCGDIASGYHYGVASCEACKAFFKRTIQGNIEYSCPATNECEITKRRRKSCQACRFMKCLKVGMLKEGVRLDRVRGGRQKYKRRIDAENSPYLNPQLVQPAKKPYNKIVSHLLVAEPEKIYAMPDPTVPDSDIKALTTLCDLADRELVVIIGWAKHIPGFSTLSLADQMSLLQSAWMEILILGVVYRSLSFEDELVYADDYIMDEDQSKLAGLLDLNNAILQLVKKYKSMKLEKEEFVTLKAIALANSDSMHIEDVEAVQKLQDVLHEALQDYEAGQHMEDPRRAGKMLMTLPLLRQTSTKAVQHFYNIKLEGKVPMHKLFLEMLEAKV
Chain of Oxysterols receptor LXR-alpha (Homo sapiens) (Q13133 whole entry, looked up, the tested form may be a part): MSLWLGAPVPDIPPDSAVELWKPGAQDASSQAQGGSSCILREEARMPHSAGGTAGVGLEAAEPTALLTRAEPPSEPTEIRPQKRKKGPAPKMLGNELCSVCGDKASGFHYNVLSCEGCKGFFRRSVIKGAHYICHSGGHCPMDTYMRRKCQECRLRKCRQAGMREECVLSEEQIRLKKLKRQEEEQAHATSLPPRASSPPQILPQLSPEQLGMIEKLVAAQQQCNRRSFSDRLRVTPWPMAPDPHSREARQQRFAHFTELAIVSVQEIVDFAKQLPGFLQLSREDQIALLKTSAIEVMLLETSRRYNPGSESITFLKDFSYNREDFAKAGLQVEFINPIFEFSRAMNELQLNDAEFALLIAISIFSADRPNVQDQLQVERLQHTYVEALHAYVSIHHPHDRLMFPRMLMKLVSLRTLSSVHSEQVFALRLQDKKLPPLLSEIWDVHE
Chain of X-box-binding protein 1 (Homo sapiens) (P17861 whole entry, looked up): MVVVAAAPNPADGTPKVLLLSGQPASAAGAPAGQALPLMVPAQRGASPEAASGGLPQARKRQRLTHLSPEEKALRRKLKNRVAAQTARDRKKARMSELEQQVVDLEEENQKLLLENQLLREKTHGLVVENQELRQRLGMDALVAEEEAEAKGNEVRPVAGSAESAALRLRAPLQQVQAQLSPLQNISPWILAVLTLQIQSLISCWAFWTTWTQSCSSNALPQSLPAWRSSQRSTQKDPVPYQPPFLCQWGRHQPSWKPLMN
Chain of Glucocorticoid receptor (Homo sapiens) (P04150 whole entry, looked up, the tested form may be a part): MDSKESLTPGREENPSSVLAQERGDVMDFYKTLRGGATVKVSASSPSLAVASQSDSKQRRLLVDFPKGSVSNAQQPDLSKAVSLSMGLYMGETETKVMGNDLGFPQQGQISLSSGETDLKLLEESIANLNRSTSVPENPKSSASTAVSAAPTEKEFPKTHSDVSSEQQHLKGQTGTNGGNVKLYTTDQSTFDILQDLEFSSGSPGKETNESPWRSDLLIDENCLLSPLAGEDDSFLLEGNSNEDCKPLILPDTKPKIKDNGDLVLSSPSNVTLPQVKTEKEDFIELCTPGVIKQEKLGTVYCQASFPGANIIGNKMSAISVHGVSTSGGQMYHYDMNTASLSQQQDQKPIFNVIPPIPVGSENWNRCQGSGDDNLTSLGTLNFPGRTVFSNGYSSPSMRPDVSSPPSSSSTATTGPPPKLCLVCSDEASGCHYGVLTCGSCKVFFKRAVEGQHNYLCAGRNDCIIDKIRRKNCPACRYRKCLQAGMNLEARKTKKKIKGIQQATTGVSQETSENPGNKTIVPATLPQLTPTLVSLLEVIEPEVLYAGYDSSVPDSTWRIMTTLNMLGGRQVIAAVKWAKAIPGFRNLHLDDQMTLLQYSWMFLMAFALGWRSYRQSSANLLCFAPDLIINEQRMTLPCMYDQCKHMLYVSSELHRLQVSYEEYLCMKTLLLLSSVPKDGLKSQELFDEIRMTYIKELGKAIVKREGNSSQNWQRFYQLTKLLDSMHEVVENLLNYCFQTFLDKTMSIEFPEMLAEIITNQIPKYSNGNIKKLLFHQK
Chain of Transcriptional activator Myb (Homo sapiens) (P10242 whole entry, looked up): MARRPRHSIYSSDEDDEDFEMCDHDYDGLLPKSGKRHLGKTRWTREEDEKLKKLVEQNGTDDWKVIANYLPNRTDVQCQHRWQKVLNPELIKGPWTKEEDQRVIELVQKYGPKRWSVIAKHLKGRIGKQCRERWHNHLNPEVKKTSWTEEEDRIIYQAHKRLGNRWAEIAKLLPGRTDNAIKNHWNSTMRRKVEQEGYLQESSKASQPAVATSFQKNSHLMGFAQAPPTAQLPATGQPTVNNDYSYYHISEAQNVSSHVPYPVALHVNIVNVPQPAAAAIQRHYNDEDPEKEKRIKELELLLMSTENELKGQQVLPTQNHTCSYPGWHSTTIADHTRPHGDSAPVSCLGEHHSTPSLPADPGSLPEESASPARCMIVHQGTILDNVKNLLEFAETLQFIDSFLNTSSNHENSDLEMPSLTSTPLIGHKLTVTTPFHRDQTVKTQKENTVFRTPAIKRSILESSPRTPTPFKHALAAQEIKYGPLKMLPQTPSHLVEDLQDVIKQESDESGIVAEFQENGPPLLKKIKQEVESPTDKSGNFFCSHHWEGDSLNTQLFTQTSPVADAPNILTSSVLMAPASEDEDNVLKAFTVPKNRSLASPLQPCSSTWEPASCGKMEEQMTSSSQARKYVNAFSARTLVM

CC1C(C)(C)C2=C(C(=O)CCC2)C1(C)C (centres undefined)
active: [6] 11.5 µM
not listed: [14] | [15] | [16] | [17] | [18] | [19]
inactive: all other assays above

C=CCCCCCCCCC=O
not listed: [8] | [10] | [18] | [19]
inactive: all other assays above

CCc1cccc(C)c1N
not listed: [5] | [15] | [16] | [19]
inactive: all other assays above

C=Cc1cccc(C)c1
not listed: [7] | [9] | [11] | [12] | [15] | [18] | [19]
inactive: all other assays above

Clc1cc(Cl)c(Cl)c(Cl)c1Cl
active: [3] 100 µM | [4] 56.2 µM
not listed: [6] | [7] | [9] | [11] | [15] | [17]
inactive: all other assays above

CC(C)c1ccc(O)c(C(C)C)c1
not listed: [6] | [7] | [9] | [10] | [15] | [18] | [19]
inactive: all other assays above

CC(C)CCOCc1ccccc1
not listed: [6] | [8] | [9] | [10] | [15] | [17] | [19]
inactive: all other assays above

Cc1c(Cl)cccc1Cl
not listed: [6] | [7] | [9] | [11] | [12] | [15] | [17] | [19]
inactive: all other assays above

NNS(=O)(=O)c1ccc(Oc2ccc(S(=O)(=O)NN)cc2)cc1
not listed: [5] | [9] | [10] | [16] | [17] | [19]
inactive: all other assays above

CCCCC(CC)COC(=O)/C=C/c1ccc(OC)cc1 (centres undefined)
not listed: [6] | [8] | [18] | [19]
inactive: all other assays above

CC(=O)OCCc1ccccc1
inactive: [1] | [2] | [3] | [4] | [5] | [15] | [16] | [13]
